The panel holds about 79,000 compounds, 15% with a hit somewhere; the sample as a whole holds those more often. Values without a mark were called inactive. Calls of active or inactive are those of the source. Rule as the data show it: active = growth inhibition above about 70%; inactive = the rest.
Legend:
[1] = NCI Yeast Anticancer Drug Screen. Data for the rad50 strain (AID 155);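 also: 0% = growth of vehicle-only cultures of the same strain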; details: S. cerevisiae rad50 strain growth inhibition, stronger effect = higher value
In short: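 Yeast carrying a defined DNA repair defect were exposed to test compounds, and growth was compared with vehicle-treated controls to give percent inhibition.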

[2] = NCI Yeast Anticancer Drug Screen. Data for the mec2-1 strain (AID 157); details: S. cerevisiae mec2-1 strain, stronger effect = higher value
In short: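 Cells of the genetically defined mec2-1 yeast strain are incubated with test compound. Inhibition of growth is calculated against vehicle-treated controls.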

[3] = NCI Yeast Anticancer Drug Screen. Data for the sgs1 mgt1 strain (AID 161);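 also: 0% = growth of cultures given vehicle only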; details: S. cerevisiae sgs1 mgt1 strain, stronger effect = higher value
In short: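 Mutant yeast exposed to compound; growth scored against vehicle-only wells.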

[4] = NCI Yeast Anticancer Drug Screen. Data for the cln2 rad14 strain (AID 165);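 also: 0% = growth equal to vehicle treated cultures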; details: S. cerevisiae cln2 rad14 strain, stronger effect = higher value
In short: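 The screen exposed genetically defined yeast (cln2 rad14) to test compounds and scored growth inhibition relative to vehicle-treated controls.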

[5] = NCI Yeast Anticancer Drug Screen. Data for the bub3 strain (AID 167); details: S. cerevisiae bub3 mutant strain, stronger effect = higher value
In short: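 Compounds were applied to a genetically altered yeast strain carrying a cell-cycle control defect. Growth inhibition was scored against vehicle-treated controls.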

[6] = NCI Yeast Anticancer Drug Screen. Data for the mlh1 rad18 strain (AID 175); details: S. cerevisiae mlh1 rad18 strain growth inhibition, stronger effect = higher value
In short: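 Compound-treated yeast growth, normalised to vehicle controls. Strain bears defined DNA repair mutations.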

[7] = at 5.0 µM (retest, dose inferred, filed as 0.5)
[8] = at 50.0 µM (retest, dose inferred, filed as 5.0)

| SMILES | growth inhibition [1, 7] | growth inhibition [1, 8] | growth inhibition ([1]; at 50.0 µM) | growth inhibition [2, 7] | growth inhibition [2, 8] | growth inhibition ([2]; at 50.0 µM) | growth inhibition [3, 7] | growth inhibition [3, 8] | growth inhibition ([3]; at 50.0 µM) | growth inhibition [4, 7] | growth inhibition [4, 8] | growth inhibition ([4]; at 50.0 µM) | growth inhibition [5, 7] | growth inhibition [5, 8] | growth inhibition ([5]; at 50.0 µM) | growth inhibition [6, 7] | growth inhibition [6, 8] | growth inhibition ([6]; at 50.0 µM) |
| --- | --- | --- | --- | --- | --- | --- | --- | --- | --- | --- | --- | --- | --- | --- | --- | --- | --- | --- |
| Oc1c(Br)cc(Cl)cc1Br | -4% | 98% (active) | 93.5% (active) | 5% | 99% (active) | 98% (active) | 4% | 99% (active) | 86.5% (active) | -11% | 98% (active) | 90.5% (active) | -6% | 97% (active) | 96% (active) | 3% | 96% (active) | 97.5% (active) |
| CCOC(=O)c1cnccc1CC1(C#N)c2ccccc2C=CN1C(=O)c1ccccc1 (configuration not stated) | 5% | 67% | 86.7% (active) | -2% | 83% (active) | 83.5% (active) | 4% | 67% | 93.2% (active) | -7% | 68% | 52.2% | 6% | 71% (active) | 75% (active) | 3% | 67% | 89.2% (active) |
| O=NNc1ncc(Sc2ccccc2)nc1Sc1ccccc1 | -14% | -8% | -0.45% | -11% | 13% | -24.9% | -3% | 20% | 45.5% | 3% | 11% | 15.5% | -13% | -11% | -9.1% | 4% | 12% | 71.8% (active) |
| CCn1c(O)c(C=Nc2ccccc2)s/c1=N/Nc1nc(-c2ccc(O)c(O)c2)cs1 | 0% | 21% | 57% | -22% | 1% | 48.4% | -6% | 11% | 72.2% (active) | -10% | 6% | 41.5% | -7% | 38% | 79% (active) | -17% | 25% | 66% |
| CCCCOc1ccc(-c2c(COC(=O)NC)c(COC(=O)NC)c(C)n2C)cc1 | 23% | 94% (active) | 85.3% (active) | 14% | 97% (active) | 89.5% (active) | 21% | 99% (active) | 90% (active) | 19% | 85% (active) | 89% (active) | 17% | 99% (active) | 87.3% (active) | 20% | 96% (active) | 88.2% (active) |
| COc1ccc2c(c1)CC1c3c(ccc(OC)c3O)CC2N1C (configuration not stated) | -15% | 56% | 86.7% (active) | -44% | 37% | 91.3% (active) | -6% | 59% | 93.7% (active) | -24% | 52% | 92.5% (active) | -4% | 75% (active) | 92% (active) | -55% | 61% | 89.5% (active) |
| O=C(Nc1ccc(Cl)cc1)Nc1cc(Cl)ccc1O | -2% | 22% | 93% (active) | 0% | 35% | 96.2% (active) | -1% | 28% | 90.3% (active) | -8% | 27% | 94% (active) | -4% | 19% | 96.5% (active) | -3% | 30% | 97.5% (active) |
| CCN(CC)C(C)(C)C(=O)/C=C/c1ccc(Cl)c(Cl)c1 | 13% | 97% (active) | 92.7% (active) | 3% | 97% (active) | 99.2% (active) | 6% | 97% (active) | 82.7% (active) | -8% | 96% (active) | 47.9% | 5% | 98% (active) | 96% (active) | 0% | 95% (active) | 95% (active) |
| CCCCCCCCCCCCSCCCN | -6% | 99% (active) | 99.2% (active) | -3% | 99% (active) | 99.5% (active) | -1% | 99% (active) | 99.2% (active) | -9% | 99% (active) | 99.5% (active) | -5% | 99% (active) | 99.5% (active) | -9% | 99% (active) | 99.5% (active) |

From PubChem BioAssay (NCI)
